High-throughput results deposited in PubChem BioAssay by National Center for Advancing Translational Sciences (NCATS).
Rows were chosen to be rich in hits. Some 8.9% of all compounds tested hit in one or more screens of this group.
IMPase Li cell – membrane-permeable IMPase blocker, potentiated with lithium. CHO-M1 cells, IP1 TR-FRET (IP-One), carbachol + lithium. Potency, µM (highest dose often 59.4 µM), hits mostly inhibitors. 0.35% of 210,000 active. AID 1457;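 note: IP1 builds up when IMPase is blocked and the TR-FRET signal falls; nearly all actives have a fitted effect of over 50% in size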
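IP1 accumulation measured by competitive TR-FRET in lysed CHO-M1 cells after 30 min compound exposure at 37C, with a small lithium addition to potentiate weak responses. Hill-equation AC50 from ratio and donor-channel data.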
NPSR antag – antagonists of human neuropeptide S receptor cAMP signaling. Q6W5P4. CHO-NPSR cells, cAMP TR-FRET, antagonist mode. Potency, µM (doses to about 38.3 µM), actives largely listed as inhibitors. 1% of 220,000 active. AID 1461; note: nearly all actives have a fitted effect of over 50% in size
ALOX12 inhib – blocks human 12-lipoxygenase activity; P18054; purified 12-hLO, xylenol orange hydroperoxide absorbance; Potency, µM (titrated, usually from 57.1 µM), most hits filed as inhibitors; AID 1452; 0.12% of 150,000 active; note: nearly all actives have a fitted effect of over 55% in size
Target sequence (P18054 whole entry, looked up): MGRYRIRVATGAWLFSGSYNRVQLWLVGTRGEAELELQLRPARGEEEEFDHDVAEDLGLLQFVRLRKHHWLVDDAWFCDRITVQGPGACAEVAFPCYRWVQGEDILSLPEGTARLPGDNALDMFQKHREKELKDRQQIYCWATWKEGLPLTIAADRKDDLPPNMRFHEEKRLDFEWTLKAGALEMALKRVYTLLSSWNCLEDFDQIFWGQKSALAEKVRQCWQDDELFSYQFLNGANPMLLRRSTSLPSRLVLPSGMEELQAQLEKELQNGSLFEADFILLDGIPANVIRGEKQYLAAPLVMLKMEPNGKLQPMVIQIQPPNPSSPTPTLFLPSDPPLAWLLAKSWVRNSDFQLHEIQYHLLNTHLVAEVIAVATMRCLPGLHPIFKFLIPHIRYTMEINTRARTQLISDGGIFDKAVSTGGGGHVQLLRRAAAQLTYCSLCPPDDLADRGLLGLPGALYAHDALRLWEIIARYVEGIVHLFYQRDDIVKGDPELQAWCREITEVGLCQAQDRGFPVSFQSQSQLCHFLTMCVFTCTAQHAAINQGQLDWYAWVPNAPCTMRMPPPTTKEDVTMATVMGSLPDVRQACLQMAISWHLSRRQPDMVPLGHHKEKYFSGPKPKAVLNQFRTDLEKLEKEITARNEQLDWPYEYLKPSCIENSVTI
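Hydroperoxide output read as Fe(III)-xylenol orange absorbance, 573-to-405 nm ratio, after 30 min reaction with 40 uM arachidonic acid. Enzyme: 150 nM purified human 12hLO, 15 min compound preincubation; 25 mM Hepes pH 7.0, room temperature.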
HPGD inh – inhibitors of human 15-hydroxyprostaglandin dehydrogenase (HPGD) | 4.3% of 150,000 active | Potency, µM, actives largely listed as inhibitors | AID 894 | purified HPGD, NADH fluorescence kinetic, PGE2 substrate | P15428; active = well fitted inhibition curve with a large enough effect, not every such curve was filed as active; inconclusive = small, poorly fitted or top-dose-only effect, or another doubt; inactive = no such curve, though single readings can be large or run the other way
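NADH formation kinetics: reaction with 30 uM PGE2 and 1 mM NAD+ (final), 20 nM enzyme, Tris-HCl pH 8 with Tween 20, after 15 min compound preincubation at room temperature. Fluorescence change, last versus first of five reads.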
IMPase cell inh – cell-permeable inhibitors of inositol monophosphatase (IMPase); inhibition (IP1 accumulation), % at 46.1 µM; CHO-M1 cells, IP1 accumulation, HTRF TR-FRET ratio; 120,000 tested, under 10 active; P97697; active = well fitted curve in the direction sought with a large enough effect in the signal ratio, not every such curve was filed as active; inconclusive = small, poorly fitted or top-dose-only effect, or a change in a side signal; inactive = no such curve, though single readings can be large or run the other way; the % refers to the signal ratio;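 note: cells stimulated with carbachol in lithium chloride buffer; higher means more IMPase inhibition seen as more IP1 and lower FRET ratio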
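Measured: the HTRF emission ratio (665/620 nm) plus the 620 nm donor channel, each fitted to the Hill equation to give AC50. Cells were CHO-M1 given compounds up to 46 uM and a 30 min carbachol stimulation at 37C.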
ALDH1A1 inh – inhibitors of human aldehyde dehydrogenase 1A1; P00352; Purified ALDH1A1, NADH fluorescence, propionaldehyde substrate; Potency, µM (titrated, usually from 75.3 µM), actives largely listed as inhibitors; 7.3% of 220,000 active; AID 1030; active = well fitted inhibition curve with a large enough effect, not every such curve was filed as active; inconclusive = small, poorly fitted or top-dose-only effect, or another doubt; inactive = no such curve, though single readings can be large or run the other way
Hits are given with their value; [ ] = dose if it differs, or a comment. Unless noted, calls come from the whole dose curve; as a rule, active = well fitted curve in the direction sought with a large enough effect; inconclusive = small, poorly fitted or top-dose-only effect, or another doubt; inactive = no such curve, though single readings can be large; an effect the other way counts as inactive or inconclusive.

Screening Cc1nnc(SCCCn2c(N3CCN(c4ccccc4)CC3)nc3c2c(=O)[nH]c(=O)n3C)s1 returned IMPase Li cell inactive, NPSR antag inactive, ALOX12 inhib inactive, HPGD inh inactive, IMPase cell inh inactive and ALDH1A1 inh inactive.
Screening CCc1nnc(NC(=O)CCC(=O)N2CCN(Cc3ccccc3)CC2)s1 returned IMPase Li cell inactive, NPSR antag inactive, ALOX12 inhib inactive, HPGD inh inactive, IMPase cell inh inactive and ALDH1A1 inh inactive.
For O=C(Nc1ccc(Nc2ccccc2)cc1)c1ccc(Br)o1 the results were IMPase Li cell inactive, NPSR antag inactive, ALOX12 inhib inactive, HPGD inh 28.2µM, IMPase cell inh inactive and ALDH1A1 inh inactive.
Screening CN(C)/C=N/c1c(C#N)nnn1Cc1ccccc1 returned IMPase Li cell inactive, NPSR antag inactive, ALOX12 inhib inactive, HPGD inh 20µM, IMPase cell inh inactive and ALDH1A1 inh inconclusive.
For O=C(c1ccc(Cn2cc(Br)cn2)cc1)N1CCN(c2ccccc2)CC1 the results were IMPase Li cell inactive, NPSR antag inactive, ALOX12 inhib inactive, HPGD inh inactive, IMPase cell inh inactive and ALDH1A1 inh inactive.
COc1cccc(-n2nc(-c3ccnn3-c3ccc(C)cc3)c(=O)n(C)c2=O)c1 was read as IMPase Li cell inactive, NPSR antag inactive, ALOX12 inhib inactive, HPGD inh inactive, IMPase cell inh inactive and ALDH1A1 inh 40µM.
For COc1ccccc1NC(CC(=O)c1ccccc1)C(=O)OCC(=O)c1ccc(Br)cc1 (configuration not stated) the results were IMPase Li cell inactive, NPSR antag inactive, ALOX12 inhib inactive, HPGD inh inactive and ALDH1A1 inh inconclusive.
O=C(O)c1cc(C(F)(F)F)nc2ccccc12 was read as IMPase Li cell inactive, NPSR antag inactive, ALOX12 inhib inactive, HPGD inh inactive and ALDH1A1 inh inactive.
Screening CC(Oc1ccc(Cl)cc1Cl)C(=O)NN=C1CCN(C)CC1 (configuration not stated) returned IMPase Li cell inactive, NPSR antag inactive, ALOX12 inhib inactive, HPGD inh inactive and ALDH1A1 inh 2.5µM.
Cc1ccc(NC(=O)C2C(c3ccccc3)C2(Cl)Cl)c(C)c1 (configuration not stated) was read as IMPase Li cell inactive, NPSR antag inactive, ALOX12 inhib inactive, HPGD inh 28µM, IMPase cell inh inactive and ALDH1A1 inh inactive.
`CN(C)CCNC(=O)NC(=O)c1ccc(Cl)cc1` gave IMPase Li cell inactive, NPSR antag inactive, ALOX12 inhib inactive, HPGD inh inactive and ALDH1A1 inh inactive.
Screening COc1ccc(NC(=S)N2CCN(Cc3ccccc3)CC2)c(OC)c1 returned IMPase Li cell inactive, NPSR antag inactive and ALDH1A1 inh inactive.
Screening Cc1ccc(C)c(N2CCN(CCCNC(=O)Cn3cc4c(n3)CCC(C)C4)CC2)c1 (configuration not stated) returned IMPase Li cell inactive, NPSR antag inactive, ALOX12 inhib inactive, HPGD inh inactive, IMPase cell inh inactive and ALDH1A1 inh inactive.
For Cc1noc(C)c1-c1nccc(N(C)Cc2ccco2)n1 the results were IMPase Li cell inactive and ALDH1A1 inh 14µM.
Screening Cc1ccc(S(=O)(=O)NCCCNC(=O)c2ccccc2)cc1 returned IMPase Li cell inactive, NPSR antag inconclusive, ALOX12 inhib inactive, HPGD inh inactive, IMPase cell inh inactive and ALDH1A1 inh 13µM.
`Cc1sc(NC(=S)NC(=O)c2ccco2)c(C(N)=O)c1C` gave IMPase Li cell inactive, NPSR antag inactive and ALDH1A1 inh 3.16µM.
For Cc1cc(NN)nc(NS(=O)(=O)c2ccccc2)n1 the results were IMPase Li cell inactive, NPSR antag inactive and ALDH1A1 inh inactive.
`COc1ccc2c(c1)[nH]c1c(=O)n(CC3CCCO3)cnc12` (configuration not stated) gave IMPase Li cell inactive, NPSR antag inactive, ALOX12 inhib inactive, HPGD inh inactive, IMPase cell inh inactive and ALDH1A1 inh inconclusive.
Screening COc1ccc(Cl)cc1NC(=O)CSc1ncnc2c1oc1ccccc12 returned IMPase Li cell inactive, NPSR antag inactive, ALOX12 inhib inactive, HPGD inh inactive and ALDH1A1 inh inactive.
CCOC(=O)C1CCN(C(=O)CSc2ccc(Br)cc2)CC1 was read as IMPase Li cell inactive, NPSR antag inactive and ALDH1A1 inh 31.6µM.
Screening COc1ccc(C(C)=O)cc1COC(=O)CNC(=O)c1ccc(Cl)cc1 returned IMPase Li cell inconclusive, NPSR antag inactive, ALOX12 inhib inactive, HPGD inh 15.8µM, IMPase cell inh inactive and ALDH1A1 inh inactive.
Screening COc1ccc(OC)c(Nc2nc(N)nc(-c3cc4ccccc4o3)n2)c1 returned IMPase Li cell inactive, NPSR antag inactive, ALOX12 inhib inactive, HPGD inh inconclusive, IMPase cell inh inactive and ALDH1A1 inh inconclusive.
For O=c1c(-c2ccc3c(c2)OCCO3)coc2cc(O)cc(O)c12 the results were IMPase Li cell inactive, NPSR antag inconclusive, ALOX12 inhib inconclusive, HPGD inh 28.2µM, IMPase cell inh inactive and ALDH1A1 inh 15.8µM.
For COc1ccc(C2NC(=O)NC3=C2CCc2ccccc23)cc1 (configuration not stated) the results were IMPase Li cell inactive, NPSR antag inactive, ALOX12 inhib inactive, HPGD inh inconclusive, IMPase cell inh inactive and ALDH1A1 inh inconclusive.
Screening O=C(CN1CCN(c2ccc(Cl)cc2)CC1)c1ccc2c(c1)OCO2 returned IMPase Li cell inactive, NPSR antag inactive, ALOX12 inhib inactive, HPGD inh inactive, IMPase cell inh inactive and ALDH1A1 inh 8.9µM.
CC1=C(C(=O)OC2CCCCCC2)C(c2cccc(Cl)c2)CC(=O)N1 (configuration not stated) was read as IMPase cell inh inactive.
COc1ccc(N2CCCn3c2nc2c3c(=O)n(CCCc3ccccc3)c(=O)n2C)cc1 was read as IMPase Li cell inactive, NPSR antag inconclusive, ALOX12 inhib inactive, HPGD inh inactive, IMPase cell inh inactive and ALDH1A1 inh inactive.
`Cc1noc(C)c1C(c1ccccc1)c1ccccc1` gave IMPase Li cell inactive, NPSR antag inactive, ALOX12 inhib inactive, HPGD inh inactive, IMPase cell inh inactive and ALDH1A1 inh inactive.
`Cc1cc(-c2nc(C)c(C(=O)NN)s2)no1` gave NPSR antag inactive and ALDH1A1 inh 10µM.
Screening CCOC(=O)C1=C(N)N(c2cc(S(=O)(=O)N3CCOCC3)ccc2Cl)C(=O)C1 returned IMPase Li cell inactive, NPSR antag inactive and ALDH1A1 inh 14µM.
